Source: PubChem (National Center for Advancing Translational Sciences (NCATS))
Rows were chosen to be rich in hits. Some 8.3% of all compounds tested hit in one or more screens of this group.
SW480 rerep: DNA re-replication induction in SW480 cells; Potency, µM (doses to about 46.1 µM), usual class: activators; 340,000 compounds, 1.8% hits; SW480 DNA re-replication, Hoechst DNA content imaging, 48 h; AID 624297; note: nearly all actives have a fitted effect of over 55% in size
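Per well, 250 cells were exposed to pinned compound for 48 hr. Nuclear DNA was visualised with Hoechst (40 min, 37 C) and total object intensity recorded by fluorescence scanning.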
MCF10A rerep: DNA re-replication induction in MCF 10a cells; MCF 10A DNA re-replication, Hoechst nuclear intensity, 48 h; Potency, µM (series often up to 46.1 µM), most hits filed as activators; 350,000 compounds, 2.9% hits; AID 624296; note: nearly all actives have a fitted effect of over 50% in size
RORg inh: ROR gamma (mouse) transcription inhibition | Potency, µM (titrated, usually from 53.6 µM), usual class: inhibitors | Drosophila S2 Gal4-RORgamma UAS-luciferase reporter, 20 h | 310,000 compounds, 5.4% hits; note: nearly all actives have a fitted effect of over 60% in size
Target sequence (P51450 whole entry, looked up, the tested form may be a part): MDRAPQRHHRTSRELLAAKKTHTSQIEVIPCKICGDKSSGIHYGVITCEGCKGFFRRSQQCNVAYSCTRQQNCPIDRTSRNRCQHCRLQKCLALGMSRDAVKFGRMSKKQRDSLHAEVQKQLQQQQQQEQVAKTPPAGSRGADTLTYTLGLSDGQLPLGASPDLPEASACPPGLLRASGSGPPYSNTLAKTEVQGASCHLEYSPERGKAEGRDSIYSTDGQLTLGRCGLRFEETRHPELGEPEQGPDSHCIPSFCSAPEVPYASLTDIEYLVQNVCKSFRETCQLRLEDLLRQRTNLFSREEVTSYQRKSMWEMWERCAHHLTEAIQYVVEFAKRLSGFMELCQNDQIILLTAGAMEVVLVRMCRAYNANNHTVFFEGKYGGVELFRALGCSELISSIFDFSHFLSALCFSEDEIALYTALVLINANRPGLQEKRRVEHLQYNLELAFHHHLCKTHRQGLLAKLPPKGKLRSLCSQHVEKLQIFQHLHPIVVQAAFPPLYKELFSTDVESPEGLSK
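Stably transfected Drosophila Schneider cells are the test system, with ROR gamma fused to Gal4 and luciferase under UAS control; luminescence is read after 20 hr of 700 uM copper sulfate induction at ambient temperature.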
VP16 counter: inhibits Gal4-VP16 luciferase reporter, ROR gamma counter-screen. 310,000 compounds, 3.5% hits. Drosophila S2 Gal4-VP16 UAS-luciferase, luminescence, 20 h. Potency, µM (titrated, usually from 53.6 µM), most hits filed as inhibitors;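 note: Gal4-VP16 expression switched on by copper sulfate through the metallothionein promoter; nearly all actives have a fitted effect of over 50% in size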
BCR signal inh: blocks chronic active B-cell receptor signaling. ABC-DLBCL IkBa-CBG/CBR reporter, luminescence ratio, 4 h. Potency, µM (series often up to 46.1 µM), most hits filed as inhibitors. 340,000 compounds, 0.05% hits. AID 493014; active = well fitted inhibition curve with a large enough effect in the signal ratio, with a control signal flat, not every such curve was filed as active; inconclusive = small, poorly fitted or top-dose-only effect, or effect the other way, or a change in a side signal; the % refers to the signal ratio
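TMD8 human ABC-DLBCL cells with doxycycline-inducible IκBα–green luciferase fusion and unfused red luciferase, in 0.5% FBS medium; compounds up to 46 uM, 4 h at 37C. Green/red luminescence ratio, filter-overlap corrected, fitted to concentration-response curves.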
Giardia kill: kills Giardia lamblia; AID 540267; activity change, % at 7.66 µM, hits read low; 340,000 compounds, 0.15% hits; Giardia lamblia trophozoite viability; in the data active = activity change below about -80%; inconclusive = between about -30% and that limit;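 note: parasites exposed to compound for two days anaerobically before the ATP read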
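Giardia lamblia trophozoites (100 cells/well) were incubated with compounds for 48 h at 37 deg C under anaerobic conditions. Viability was read as ATP content by one-step luminescence after 15-30 min at room temperature.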
A number is an active result; i = inactive; ? = inconclusive; nt = no result given; [ ] = remark or other dose. Unless noted, calls come from the whole dose curve; as a rule, active = well fitted curve in the direction sought with a large enough effect; inconclusive = small, poorly fitted or top-dose-only effect, or another doubt; inactive = no such curve, though single readings can be large; an effect the other way counts as inactive or inconclusive.

SMILES	SW480 rerep	MCF10A rerep	RORg inh	VP16 counter	BCR signal inh	Giardia kill
COc1ccc(CC(=O)NCc2ccc(-n3cccc3)cc2)cc1OC	5.2µM	5.8µM	?	i	?	i
S=c1[nH]c(-c2ccccc2)cs1	i	i	7.08µM	?	i	i
COC(=O)c1ccc2c(=O)n(CCCCCC(=O)O)c(=S)[nH]c2c1	i	i	7.1µM	14µM	?	i
CCOC(=O)C1CCN(C(=O)c2cc(-c3ccncc3)nc3ccccc23)CC1	i	i	nt	nt	?	i
O=c1[nH]c(=O)n(-c2ccccc2)c2c1C(C(F)(F)F)(C(F)(F)F)N=C(CCC1CCCCC1)N2	?	16µM	i	i	i	i
COc1ccc(NC(=O)C(C)N2c3cccc4cccc(c34)S2(=O)=O)cc1OC (centres undefined)	13µM	8.2µM	?	?	i	i
O=[N+]([O-])c1ccc(Cl)cc1Cl	nt	nt	i	i	nt	nt
Cc1cccc(OCCNC(=O)c2cncc(Br)c2)c1	0.92µM	i	i	i	?	i
Cc1nn(Cc2ccccc2Cl)c(C)c1C(=O)N1CCN(c2ccccc2)CC1	i	i	i	i	i	i
CC(=O)N1CC[C@@H]2CC(=O)CC[C@@H]21	nt	nt	i	i	nt	nt
NC(=O)c1ccsc1NC(=O)COC(=O)Cc1cccc2ccccc12	i[9.22 µM]	i	i	4.47µM	?	i
COC(=O)c1cc(C(=O)OC)cc(-n2c(C)cc(C(=O)COC(=O)CNS(=O)(=O)c3ccc(C)cc3)c2C)c1	i	i	i	?	i	i
CCc1ccccc1NC(=S)N(CCN1CCOCC1)Cc1ccccc1F	i	i	16µM	i	i	i
CCCn1c(C2CCCN2c2nc(C)cs2)nc2cc(Cl)c(Cl)cc21 (centres undefined)	i	i	?	?	?	i
N#C/C(=C\c1ccc(N2CCOCC2)o1)c1ccccc1	?	i	?	20µM	i	i
C[C@H](CO)N1C[C@H](C)[C@@H](CN(C)S(C)(=O)=O)Oc2ccc(NS(=O)(=O)c3cn(C)cn3)cc2C1=O	i	i	nt	nt	i	i
COc1ccc(CCNC(=O)COc2ccc(C)nc2[N+](=O)[O-])cc1	i	i	i	i	i	?
COC(=O)/C(=C1/Oc2cc(C)oc(=O)c2S1)C(F)(F)F	12µM	5.8µM	0.71µM	1.1µM	i	i
CCCCNC(=S)N/N=C/c1ccc(OCC(=O)Nc2c(C)cc(C)cc2C)c(OC)c1	i	?	?	5µM	i	i
CCN1C(=O)N[C@@H](c2cccc(F)c2)C(C(=O)OC)=C1C	i	i	nt	nt	nt	i
Cc1cc(N/N=C/c2ccco2)c2ccccc2n1	i	i	i	i	i	i
O=C(CCCCl)Nc1nc(-c2ccc3c(c2)OCCO3)cs1	i	i	i	i	i	i
NS(=O)(=O)c1ccc(NC(=O)COc2ncnc3c2cnn3-c2ccccc2)cc1	i	i	i	i	i	i
O=C(Nc1nc2ccccc2n1CCN1CCOCC1)c1ccc(Cl)cc1	i	?	0.4µM	2.8µM	i	i
O=C(NCC1CCCO1)c1cccc(F)c1 (centres undefined)	i	i	i	i	i	i
SMILES	SW480 rerep	MCF10A rerep	RORg inh	VP16 counter	BCR signal inh	Giardia kill
CC(C)[C@H](NC(=O)NCc1ccc(F)cc1)C(=O)O	i	i	i	i	i	i
O=C(Nc1ccncc1)c1ccc(-c2ccccc2)cc1	?	?	7.94µM	?	?	i
O=C(C1CCCN(S(=O)(=O)c2ccc(F)cc2)C1)N1CCCC1 (centres undefined)	i	i	i	i	?	i
CCc1nnc(NC(=O)CSc2nc(-c3ccccc3)c(-c3ccccc3)o2)s1	i	?	?	?	i	i
COc1ccc2[nH]c(C(=O)N3CCCN(Cc4ccc(F)cc4)CC3)cc2c1	i	i	i	i	i	i
O=C(NC1=NCCS1)c1ccccc1OCc1ccccc1Cl	i	i	10µM	?	i	i
